Rows were chosen to be rich in hits. Some 3.2% of all compounds tested hit in one or more screens of this group.
ClpP mod: qHTS Assay for Activators of ClpP; ATP-dependent Clp protease proteolytic subunit (Bacillus subtilis (strain 168)), P80244; purified B. subtilis ClpP, FRET peptide cleavage, 20 min; Potency, µM (top dose mostly 57.5 µM); actives 1.9% (n = 340,000); active = well fitted falling curve with a large enough effect; inconclusive = small, poorly fitted or top-dose-only effect; inactive = no such curve, though single readings can be large or run the other way; also: the source files actives as falling curves though it sought activators and does not explain the sign; nearly all actives have a fitted effect of over 65% in size
Target sequence (P80244 whole entry, looked up): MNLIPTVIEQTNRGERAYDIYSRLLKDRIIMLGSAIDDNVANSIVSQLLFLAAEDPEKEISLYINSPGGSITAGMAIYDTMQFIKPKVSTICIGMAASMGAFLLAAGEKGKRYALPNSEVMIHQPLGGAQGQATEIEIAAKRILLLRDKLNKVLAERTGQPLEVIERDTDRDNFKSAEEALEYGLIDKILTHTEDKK
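Buffer: 100 mM Tris/HCl pH8, 100 mM KCl, 0.05% low protease BSA, 2.5% glycerol, 0.01% Tween-20. ClpP 10 microg/mL final; 20 min RT; delta FRET normalized to ADEP and DMSO controls.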
GLP-1R inv ag: qHTS of GLP-1 Receptor Inverse Agonists (Inhibition Mode). actives 1.6% (n = 410,000). AID 624417, 2012. HEK293 GLP-1R CRE-luciferase, luminescence, 24 h; GLP-1R form is constitutively active. Glucagon-like peptide 1 receptor (Homo sapiens), P43220. Potency, µM (top dose mostly 38.3 µM), actives largely listed as inhibitors; also: nearly all actives have a fitted effect of over 55% in size
Target sequence (P43220 whole entry, looked up): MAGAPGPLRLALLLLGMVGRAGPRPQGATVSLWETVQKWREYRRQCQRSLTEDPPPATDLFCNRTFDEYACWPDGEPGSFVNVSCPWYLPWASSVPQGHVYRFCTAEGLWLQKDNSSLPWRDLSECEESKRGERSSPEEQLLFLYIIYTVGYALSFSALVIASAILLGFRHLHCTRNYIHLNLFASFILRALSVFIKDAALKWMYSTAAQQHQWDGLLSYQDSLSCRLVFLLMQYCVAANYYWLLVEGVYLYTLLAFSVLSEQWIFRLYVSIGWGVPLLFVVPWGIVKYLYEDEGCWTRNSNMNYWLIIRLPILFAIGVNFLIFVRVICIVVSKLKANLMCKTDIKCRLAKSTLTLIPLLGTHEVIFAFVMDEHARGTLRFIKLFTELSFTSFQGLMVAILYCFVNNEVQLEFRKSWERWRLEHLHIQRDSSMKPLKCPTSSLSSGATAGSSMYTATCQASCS
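Using stably transfected HEK293 (constitutively active GLP-1R, cAMP-luciferase reporter), compounds were incubated 24 hr and luciferase measured by luminescence.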
GLP1R cytotox: qHTS of GLP-1 Receptor Inverse Agonists: Cytotox Screen. HEK293 cAMP-luciferase reporter cells, luminescence, 24 h. Potency, µM (highest dose often 38.3 µM), usual class: inhibitors. actives 0.13% (n = 410,000). AID 624418, 2012;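 also: loss of luciferase light is scored as toxicity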
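Luminescence readout: signal drop marks cytotoxicity. Plated cells grew 12 h at 37 °C, 5% CO2, received 23 nL compound for 24 h, then got luciferase reagent, read after 12 min at RT.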
GLP-1R agonist: qHTS of GLP-1 Receptor Agonists; Glucagon-like peptide 1 receptor (Homo sapiens), P43220; HEK293 GLP-1R CRE-luciferase, luminescence, 4-6 h; cells express a hypersensitive GLP-1R form; Potency, µM (titrated, usually from 45.6 µM), most hits filed as activators; actives 0.007% (n = 380,000); AID 624172, 2012
Numbers stand for hits; n = inactive; u = inconclusive; x = no result shown; [ ] = dose if it differs, or a comment. Unless noted, calls follow the shape of the dose curve; as a rule, active = well fitted curve in the direction sought with a large enough effect; inconclusive = small, poorly fitted or top-dose-only effect, or another doubt; inactive = no such curve, though single readings can be large; an effect the other way counts as inactive or inconclusive.

SMILES | ClpP mod | GLP-1R inv ag | GLP1R cytotox | GLP-1R agonist
CO[C@@H]1[C@@H](OC2OC(C)C(OC3CC(C)(O)C(O)C(C)O3)C(N(C)C)C2O)[C@@H](CC=O)C[C@@H](C)[C@@H](OC2CCC(N(C)C)C(C)O2)/C=C/C=C/C[C@@H](C)OC(=O)C[C@H]1OC(C)=O (some centres undefined) | x | x | x | n
Cc1cccc(NC(=O)c2c([N+](=O)[O-])c(C(C)(C)C)nn2C)c1 | n | 5µM | n | n
Cc1ccc(S(=O)(=O)N(Cc2cccc(Cl)c2)C(=O)N2CCN(C)CC2)cc1 | 14µM | n | n | n
OCCCNc1ncnc2sc3c(c12)CCN(Cc1ccccc1)C3 | n | n | n | n
Cc1ccc(C(C(=O)NC(C)(C)C)N(Cc2ccco2)C(=O)Cn2nnc(-c3cccs3)n2)cc1 (centres undefined) | 25µM | u | n | n
O=C(CN(Cc1ccccc1)S(=O)(=O)c1ccc(Br)cc1)NCC1CCCO1 (centres undefined) | 25µM | n | n | n
COc1cc(/C=N/NC(N)=S)ccc1OCc1ccc(C)cc1 | x | u | 13µM | n
CC(=O)Nc1cccc(-c2cn3ccccc3n2)c1 | x | n | n | n
O=C(Nc1cccc(-c2cccc(Cl)c2)c1)C1CCN(Cc2ccc(CO)o2)CC1 | n | 3.5µM | u | n
CCOc1ccc(CN2CCC(n3nccc3NC(=O)CCCc3ccccc3)CC2)cc1 | n | u | n | n
CCc1ccc(CN(Cc2ccco2)C(=O)c2cc(-c3ccc(Cl)cc3)on2)cc1 | n | n | n | x
CCc1ccc(-n2nc(CO)c(C(=O)NC)n2)cc1 | 14µM | n | n | x
Cc1ccc(-n2c(=O)c3ccccc3n(CC(=O)Nc3cccc(C(F)(F)F)c3)c2=O)cc1 | n | u | n | n
Cc1c(C(=O)NCc2ccccc2)oc2c1-c1[nH]ncc1CC2 | 25µM | n | n | x
Cc1cccc(C(=O)Nc2ccc(-c3nc4cc(C(C)C)ccc4o3)cc2)c1 | u | u | n | x
CN(C)c1ccc(C(C(=O)NC2CCCCC2)N(Cc2ccco2)C(=O)c2snc(C(N)=O)c2N)cc1 (centres undefined) | n | 2µM | u | n
C=CCNC(=S)N/N=C/c1ccc(C)c([N+](=O)[O-])c1 | n | u | 7.9µM | n
COc1ccc(NC(C)C(=O)Nc2ccc(C#N)cc2)cc1Cl (centres undefined) | n | u | n | n
Cc1c(C(=O)O)c(-c2ccccc2)nn1-c1ccccc1 | 16µM | n | n | n
CCN(CC)CC(=O)c1c(C)n(C)c2ccc(OC)cc12 | n | x | x | x
Cc1cccc(C)c1OC(=O)CSc1nnc(-c2ccc3c(c2)OCO3)o1 | 25µM | n | n | x
O=C(Nc1ncn[nH]1)c1cc(S(=O)(=O)Nc2ccc(Cl)cc2)ccc1Cl | n | n | n | n
COc1ccc2c(c1)c(CCNNC(=O)C(C)(C)C)c(C)n2C(=O)c1ccc(Cl)cc1 | n | 10µM | u | n
Cc1ccc(Nc2nc(-c3ccc(S(=O)(=O)N4CCOCC4)cc3)cs2)cc1Cl | 15.8µM | n | n | n
CCCn1c(SCC(=O)Nc2ccccc2-c2ccccc2)nnc1-c1ccoc1C | n | 11µM | n | n
SMILES | ClpP mod | GLP-1R inv ag | GLP1R cytotox | GLP-1R agonist
Cn1cnc(S(=O)(=O)NCc2ccccc2)c1 | n | n | u | n
Cc1nn(CCCC(=O)Nc2cc(Oc3ccccc3)cc([N+](=O)[O-])c2)c(C)c1[N+](=O)[O-] | 25.1µM | u | n[1.53 µM] | n
Cc1ccc(NC(=S)Nc2ccccn2)c(C)c1 | n | u | 5µM | n
CC(C)c1ccc(-c2cc(C(=O)N3N=C(C(F)F)CC3(O)C(F)F)c3ccccc3n2)cc1 (centres undefined) | 28µM | n | u | n
O=C(Cc1ccc(Br)cc1)Nc1cccc(S(=O)(=O)N2CCCCC2)c1 | n | 10µM | n | n
N#Cc1c(N2CCOCC2)nc(-c2ccco2)c2c1CCCC2 | 35µM | u | n | n
O=C(NCC1CCCO1)c1cc(-c2ccccc2)nc2ccc(Br)cc12 (centres undefined) | n | n | n | n
O=C(c1ccc(Cl)cc1)N1CCN(CCOc2ccccc2)CC1 | x | 11µM | n | n
CC1=NN(c2ccccc2)C(=O)/C1=C\C=C1\N(C)c2ccccc2C1(C)C | n | 11.2µM | n | n
CCOC(=O)c1c(C)[nH]c(C)c1S(=O)(=O)N1CCCC(C(=O)Nc2ccc(OC)c(OC)c2)C1 (centres undefined) | n | n | n | x
CCOc1ccc2nc(NC(=O)CSc3nc(SC)ns3)sc2c1 | 28.2µM | n | n | n
CC(C)C[C@@H](CO)N(Cc1ccccc1)S(=O)(=O)N(Cc1ccccc1)[C@H](CO)CC(C)C | n | u | u | n
COc1ccc(-n2c(=O)/c(=C\c3cccs3)s/c2=C(/C#N)C(=O)N2CCN(C)CC2)cc1 | 32µM | n[0.307 µM] | n[0.307 µM] | n
O=C(Nc1ccc2c(c1)nc1n2CCN(Cc2ccccc2)C1)NC1CCCCC1 | 28µM | n | n | n
Cc1cccc(-n2ccnc2SCC(=O)N2CCCc3ccccc32)c1C | n | 11.2µM | n | n
CC1CCN(c2cc3c(cc2F)c(=O)c(S(=O)(=O)c2cccc(Cl)c2)cn3Cc2ccccc2)CC1 | n | n | n | x
Cn1c(-c2ccc(F)cc2)cnc1NCc1cc2c(cc1[N+](=O)[O-])OCO2 | n | u | n | n
COC(=O)c1c(C#N)c(N)nc2c1CCCC2 | 28.2µM | n | n | n
COc1cccc(CNC(=O)C(C)n2ccc3cc(S(=O)(=O)N4CCCC4)ccc32)c1 (centres undefined) | n | n | n | n
O=C(NCc1ccccc1)c1ccc(-c2ccc(F)c(F)c2)c2ccoc12 | n | n | n | n
COc1ccc(-c2cc(N3CCCC3)n3ncnc3n2)cc1 | n | n | n | n
N#C/C(C(=O)N1CCOCC1)=c1/s/c(=C\c2ccccn2)c(=O)n1-c1ccccc1 | x | n | n | n
COc1cc(NC(=O)c2cc3c(=O)oc4ccc(C)cc4c3s2)cc(OC)c1OC | n | n | n | n
Cc1cc(N2CCC(C(=O)N(CC(C)C)CC(C)C)CC2)n2nc(C)c(-c3ccc(Cl)cc3)c2n1 | n | n | n | n
O=C1N/C(=N/N=C/c2ccccc2O)SC1Cc1ccc(F)cc1 (centres undefined) | x | u | u | n
SMILES | ClpP mod | GLP-1R inv ag | GLP1R cytotox | GLP-1R agonist
Cc1nn2c(=O)cc(COC(=O)c3cccs3)nc2s1 | n | n | n | x
Cc1ccc(C)c(Oc2cc(NC(=O)CCCn3nc(C)c([N+](=O)[O-])c3C)cc([N+](=O)[O-])c2)c1 | n | u | n | n
N#Cc1c(NCCN)nc(-c2ccco2)c2c1CCCC2 | 8.9µM | n | n | n
CCCCn1c(-c2ccco2)n[nH]c1=S | 22.4µM | u | n | n
CCN(CC)c1ccc(NC(=O)CN(C)S(=O)(=O)c2cccc3nsnc23)c(C)c1 | n | u | n | x
Cc1ccc(S(=O)(=O)N(C)C)cc1NC(=S)NNC(=O)C1CC1 | n | n | n | n
CC(=O)NNC(=O)CC(=O)Nc1nc(C23CC4CC(CC(C4)C2)C3)cs1 | n | u | n | n
